The target of this assay is Sentrin-specific protease 1 (Homo sapiens) (UniProt Q9P0U3). Briefly: retest of SENP1 SUMO protease blockers – biochemical, FRET endpoint, single concentration, confirmation (AID 651678).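 Further: 0% = enzyme with DMSO and 100% = no enzyme control.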 Conditions: recombinant SENP1, CyPet-SUMO1-YPet FRET cleavage; at 10 µM; active compounds read high.

SMILES strings stand for the structures. Some of the results follow. Active and inactive are the calls of the source. No stated cut-off is given here; in the data, active means inhibition mostly above about 35% (no sharp cut-off); inactive means mostly below about 32%.

Sequence of Sentrin-specific protease 1 (Homo sapiens) (Q9P0U3 419-644 limits assumed): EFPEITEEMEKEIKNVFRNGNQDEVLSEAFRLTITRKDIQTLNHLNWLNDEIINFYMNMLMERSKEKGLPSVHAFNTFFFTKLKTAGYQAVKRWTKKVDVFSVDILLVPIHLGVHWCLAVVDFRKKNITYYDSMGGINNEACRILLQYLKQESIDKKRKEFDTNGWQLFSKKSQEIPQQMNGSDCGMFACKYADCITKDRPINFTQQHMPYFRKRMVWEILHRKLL

The inhibition is the share of the control response that was lost under treatment. For the compound `COc1ccccc1N=Nc1c(O)[nH]c(=S)[nH]c1=O`, the inhibition is 52% (active).

Values taken from PubChem BioAssay AID651678 (Sanford-Burnham Center for Chemical Genomics, 2012).
